Assay outcomes deposited in PubChem by The Scripps Research Institute Molecular Screening Center.
pPAFAH inh: inhibitors of human plasma PAF acetylhydrolase (pPAFAH); actives 1.5% (n = 330,000); Q13093; inhibition, % at 3.39 µM; recombinant pPAFAH, FP-rhodamine probe fluorescence polarization;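 active = inhibition above the mean inhibition across the screen plus 3 SD, cut at about 25% in these data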;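 also: inhibitors block binding of the rhodamine activity-based probe so polarization drops; 0% = enzyme with DMSO and 100% = wells lacking pPAFAH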
PAFAH1B3 FP inh: blocks human PAF acetylhydrolase 1B catalytic subunit 3. Q15102. actives 0.28% (n = 340,000). recombinant PAFAH1B3, FP-rhodamine probe, fluorescence polarization. AID 492972. inhibition, % at 3.39 µM;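 active = inhibition above the screen-wide average of all tested compounds plus 3 SD, cut at about 25% in these data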;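 also: 0% = enzyme with DMSO only and 100% = wells lacking PAFAH1B3 protein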
Target sequence (Q15102 whole entry, looked up): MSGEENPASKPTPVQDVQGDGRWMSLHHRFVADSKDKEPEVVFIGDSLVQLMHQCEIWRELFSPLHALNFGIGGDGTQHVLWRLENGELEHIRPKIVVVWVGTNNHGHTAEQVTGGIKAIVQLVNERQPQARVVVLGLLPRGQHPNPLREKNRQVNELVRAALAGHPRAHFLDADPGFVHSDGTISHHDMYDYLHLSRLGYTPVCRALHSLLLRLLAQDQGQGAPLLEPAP
TCR-CD3 inh: human TCR-CD3 binding inhibition | TAMRA-labeled TCR probe fluorescence, biochemical | AID 651800 | actives 0.37% (n = 360,000) | inhibition, % at 9.4 µM; in the data active = inhibition above about 19%;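 also: recombinant mutant TCR 2C K166C tagged with TAMRA read by polarization; 0% = receptor in buffer alone and 100% = receptor with positive control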
PAFAH2 FP inh: inhibitors of human PAFAH2; recombinant PAFAH2, FP-rhodamine activity probe, fluorescence polarization; Q99487; inhibition, % at 3.39 µM; AID 492956; actives 0.99% (n = 340,000);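 active = inhibition above the mean over all tested compounds plus 3 SD, cut at about 30% in these data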;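 also: inhibitors block probe labeling of enzyme so polarization drops; 0% = enzyme with DMSO and 100% = wells lacking PAFAH2 protein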
PAFAH1B2 inh: inhibitors of human PAFAH1B2 | AID 492953 | recombinant PAFAH1B2, FP-rhodamine activity probe, fluorescence polarization | inhibition, % at 3.39 µM | actives 1.2% (n = 340,000) | P68402;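 active = inhibition above the mean of all tested compounds plus 3 SD, cut at about 24% in these data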;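 also: 0% = enzyme with DMSO and 100% = wells lacking PAFAH1B2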
Target sequence (P68402 whole entry, looked up): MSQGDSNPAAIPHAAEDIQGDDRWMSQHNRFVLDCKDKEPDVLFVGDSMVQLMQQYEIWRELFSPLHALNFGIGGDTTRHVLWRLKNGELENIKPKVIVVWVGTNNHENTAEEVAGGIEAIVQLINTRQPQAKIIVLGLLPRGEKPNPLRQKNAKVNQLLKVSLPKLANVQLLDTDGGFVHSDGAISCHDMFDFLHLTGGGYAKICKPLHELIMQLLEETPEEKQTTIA
PAFAH1B3 confirm: confirmation of human PAFAH1B3 inhibitors. shares compounds with PAFAH1B3 FP inh. recombinant PAFAH1B3, FP-Rh activity-based probe, fluorescence polarization. inhibition, % at 3.39 µM. actives 30% (n = 390). AID 493032;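 active = average inhibition over triplicate runs above the hit cutoff set in the earlier primary screen, cut at about 25% in these data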;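 also: 0% = enzyme with DMSO and 100% = wells lacking PAFAH1B3 protein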
An asterisk follows results filed as active; nt = no result given; + = active, no number; ! = not confirmed by another sample. Compounds with a hit are over-represented: about 2.7% of the library has one in this group of screens.

SMILES | pPAFAH inh | PAFAH1B3 FP inh | TCR-CD3 inh | PAFAH2 FP inh | PAFAH1B2 inh | PAFAH1B3 confirm
Cc1ccc(/C=C2/C(=O)c3ccc(C(=O)O)cc3C2=O)o1 | nt | 26* | 4 | 16 | 14 | 17
Cc1ccccc1-c1cc(=O)c2c(O)cccc2o1 | 3 | 7 | 0 | -1 | -1 | nt
O=c1c(=O)n(CCO)n(CCO)c(=O)n1CCO | nt | nt | 0 | nt | nt | nt
CC(=O)N(/N=C1\Sc2ccccc2C1=O)c1ccccc1C | -3 | 41* | -3 | 4 | 5 | 54*
COc1cc(OC)c2cc(C(=O)N/N=C/c3ccccc3O)[nH]c2c1 | 22 | 29* | 16 | 9 | 11 | 21
COc1ccc(C(C#N)N2CCC(c3ccccc3)=N2)cc1 (stereo unspecified) | 6 | 4 | 5 | 1 | 5 | nt
Cc1ccc(CNC(=O)c2ccc(S(=O)(=O)N3CCCCC3)cc2)cc1 | nt | 2 | 1 | -4 | 0 | nt
COC(=O)CCC(=O)OC1(C)C(=O)C2=CN(CCc3ccccn3)C(c3ccc(OC)cc3)=CC2=C(Br)C1=O (stereo unspecified) | 20 | 30* | nt | 13 | 1 | 4
O=[N+]([O-])c1ccc(N/N=C/c2c[nH]c3ccccc23)c(S(=O)(=O)Nc2ccc(Cl)cc2)c1 | 1 | 30* | 4 | 27 | 15 | 16
CC(=O)N(C)C1=C(N2CCOCC2)C(=O)c2ccccc2C1=O | 11 | 31* | nt | 3 | 8 | 12
CNc1cnc(-c2ccsc2)cn1 | nt | nt | 1 | nt | nt | nt
CCCn1nnnc1SCC(=O)N1CCCC1 | -7 | 1 | 0 | 10 | 6 | nt
O=[N+]([O-])c1ccc(C=NN2CCOCC2)s1 | nt | nt | -4 | nt | nt | nt
O=C(Nc1ccc(F)c(Cl)c1)Nc1csc2ccccc12 | -2 | 30* | 3 | 4 | 18 | 21
CCOC(=O)C1=CNS(=O)(=O)NC1c1cccc(O)c1 (stereo unspecified) | 5 | 8 | -4 | -2 | 0 | nt
COc1ccc(CCNC(=O)CSc2nnc(CNc3ccc(Cl)cc3)o2)cc1OC | -5 | 2 | 8 | 5 | 5 | nt
Cc1cc(=O)[nH]c(SCC(=O)N2CC3(C)CC2CC(C)(C)C3)n1 (stereo unspecified) | 3 | -3 | 1 | 29 | 16 | nt
CC(Sc1nnc(-c2cccnc2)n1N)C(=O)NCCC1=CCCCC1 (stereo unspecified) | nt | 0 | 6 | 2 | 5 | nt
COc1ccc(OC)c(Nc2cc3ccccc3c(=O)[nH]2)c1 | 2 | 38* | -5 | 12 | 6 | 15
COC(=O)c1c[nH]c2c1-c1cc(C(=O)OCc3ccccc3)n(S(=O)(=O)c3ccc(C)cc3)c1C(=O)C2=O | nt | 38* | -4 | 9 | 9 | 8
CC(=O)C(C(C)=O)C1(O)C(=O)c2ccccc2C1=O | -2 | 34* | -1 | -3 | 16 | 22
CCOC(=O)c1cnc2c3c(noc13)CCC2 | nt | nt | -8 | nt | nt | nt
COC(=O)c1sccc1NC(=O)Nc1ccc(C)c(C)c1 | nt | 6 | 4 | 1 | 2 | nt
O=C(CSc1nnc(NC(=O)c2ccc(F)cc2)s1)NC1CCCC1 | 5 | 0 | -1 | -3 | 4 | nt
CCCn1c(SCC(=O)Nc2ccccc2OC)nnc1-c1ccco1 | -4 | 1 | 2 | -5 | 7 | nt
SMILES | pPAFAH inh | PAFAH1B3 FP inh | TCR-CD3 inh | PAFAH2 FP inh | PAFAH1B2 inh | PAFAH1B3 confirm
OCCC1CN(Cc2cccn2-c2ncccn2)CCN1C1CCCC1 (stereo unspecified) | 3 | 8 | 1 | -5 | 2 | nt
CCc1cc(/C(Cc2csc(C)n2)=N/O)c(O)cc1O | 8 | 29* | -5 | 8 | 13 | 23
COc1cc2c(C#N)c(N3CCCC3)nc(N)c2c(N)n1 | 8 | 43*! | 5 | 12 | 10 | 11
CCc1cc(C(=O)Cc2cnn(-c3ccccc3)c2)c(O)cc1O | -5 | -1 | 4 | -8 | 0 | nt
O=Nc1c(O)c2ccccc2c2ccccc12 | 15 | 94* | 0 | 12 | 11 | 66*
O=[N+]([O-])c1cc(Br)c(Nc2ccccc2)c([N+](=O)[O-])c1 | 5 | 36* | -1 | 21 | 5 | 29*
